The full list was thinned out, with hits kept by preference.
Tg IFNy HTS: T. gondii growth inhibition with IFN-gamma, primary screen, cell-based; 69,000 tested, 3.8% active; activity change, negative = inhibition, % (no concentration beside the values); Toxoplasma gondii growth in IFN-gamma-treated host cells; hits give low values; AID 1259416, 2018; in the data active = activity change below about -70%, passing the limit was not always enough;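 note: host cells are HeLa cells infected with Toxoplasma gondii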
Starred values were filed as active, the others as inactive; ! = not confirmed by another sample.

SMILES	Tg IFNy HTS
O=C(Nc1cccc(F)c1)c1c(O)c2cccnc2n(Cc2ccccc2)c1=O	107
CC(C)N1CCO[C@@H]2CN(Cc3nccs3)C[C@@H]21	5
COc1ccc2c(c1)C1(CCN(C(=O)C3(c4ccccc4)CCCC3)CC1)CC2CC(=O)O (stereo unspecified)	-15
C[C@]12CCC(=O)C=C1CC[C@@H]1[C@@H]2CC[C@]2(C)C(=O)CC[C@@H]12	47
c1ccc(CN2CC[C@@H]3[C@@H]2CCN3c2ncccn2)nc1	33
CCCCC(CC)COC(=O)c1ccccc1C(=O)OCC(CC)CCCC (stereo unspecified)	8
COCCN1C2CCC1CN(c1ncccn1)C2	1
CN(C)C1CC2(CCN(Cc3ccnn3C)C2)C1 (stereo unspecified)	109
CCOCC12CCCOC1CCN(CC1CC1)C2 (stereo unspecified)	29
CC1(C)CC[C@]2(C(=O)O)CC[C@]3(C)[C@H](C(=O)C=C4[C@@]5(C)C=C(C#N)C(=O)C(C)(C)[C@@H]5CC[C@]43C)[C@@H]2C1	-79*
CC(C)N1CCO[C@H]2CN(C(=O)N(C)C)C[C@@H]21	24
C=CCN1CC[C@@H]2[C@@H]1CCN2Cc1c(C)noc1C	-10
Cc1ccoc1C(=O)N1CCOC2CNCC[C@@H]21 (stereo partly specified)	15
Cn1cc(CN2CC3(CCN(Cc4cccnc4)C3)C2)cn1	-2
COCCN1C[C@H]2[C@H](OC)CCN(C(=O)c3ncccn3)[C@H]2C1	-20
Cc1ccc(NC(=O)c2c(O)c3cccnc3n(Cc3ccccc3)c2=O)c(F)c1	138
Fc1ccc(C(OCCN2CCN(C/C=C/c3ccccc3)CC2)c2ccc(F)cc2)cc1	-81*!
Cc1ccc(F)cc1NC(=O)c1c(O)c2cccnc2n(Cc2ccccc2)c1=O	68
Cc1nc(C)c(CC(=O)N2CCCC3(CCNC3)C2)c(=O)[nH]1 (stereo unspecified)	8
C=CCN1C[C@H]2CN(c3cc(OC)ncn3)CCC[C@]2(C(=O)O)C1	37
CN(C)Cc1cncc2c1CCN(S(=O)(=O)c1cccs1)C2	38
c1ccc(N2CC3(CCN(Cc4cccnc4)C3)C2)nc1	-29
C/C=C/CC(=O)N1CCCC2(CCN(C)CC2)CC1	-1
Cc1noc(C)c1CN1CCC2(CC1)C(=O)N(c1ccoc1)c1ccccc12	-4
Cc1nc(CC(=O)N2C[C@H]3C[C@@H](C2)c2cccc(=O)n2C3)cs1	38
SMILES	Tg IFNy HTS
CNc1ccccc1C(=O)O	-4
COc1cccc2c1C(=O)c1c(O)c3c(c(O)c1C2=O)C[C@@](O)(C(=O)CO)C[C@@H]3O[C@H]1C[C@H](N2CCO[C@H](OC)C2)[C@H](O)[C@H](C)O1	-81*
CCc1ccccc1NC(=O)N1Cc2ccccc2-n2cccc2C12CCN(C(C)=O)CC2	56
Cc1ccc(NC(=O)c2c(O)c3cccnc3n(Cc3ccccc3)c2=O)c(C)c1	45
Cc1ccc2c(n1)N(C)CCN(S(=O)(=O)c1cn(C)cn1)C2	4
COc1c(C)cc(C(=O)C2CCCNC2)cc1C (stereo unspecified)	5
Clc1ccc(COC(Cn2ccnc2)c2ccc(Cl)cc2Cl)c(Cl)c1 (stereo unspecified)	-85*!
C[C@@H]1O[C@@H](O[C@H]2C[C@@H](O)[C@]3(CO)[C@H]4[C@H](O)C[C@]5(C)[C@@H](C6COC(=O)C6)CC[C@]5(O)[C@@H]4CC[C@]3(O)C2)[C@H](O)[C@H](O)[C@H]1O (stereo partly specified)	-99*
CCOc1cccc2c1OC1(C)CC2C(C(=O)/C=C/c2ccc(OC)c(OC)c2OC)C(=O)N1C (stereo unspecified)	4
COc1ccc2c(c1)C1(CCN(C(=O)c3scnc3C)CC1)CC2CC(=O)O (stereo unspecified)	-9
Cn1nc(C2NCCc3[nH]cnc32)c2c(Cl)cccc21 (stereo unspecified)	-22
C/C(=C\c1csc(C)n1)[C@H]1C[C@@H]2O[C@]2(C)CCC[C@H](C)[C@H](O)[C@@H](C)C(=O)C(C)(C)[C@H](O)CC(=O)O1	-75*
O=C(Nc1ccc(Br)cc1)c1cc2cccnc2n(Cc2ccccc2F)c1=O	63
COc1ccc(/C=C2\CCCN=C2c2cccnc2)c(OC)c1	-9
Cc1ccnc(CC(C)N(C)Cc2cccnc2NC(=O)C(C)(C)C)c1 (stereo unspecified)	-2
O=C(NCc1ccccc1)c1c(O)c2cccnc2n(Cc2ccccc2)c1=O	-116*
CC(=O)O[C@@H]1C[C@@]2(C)[C@H](c3ccoc3)C[C@H]3O[C@]32[C@]2(C)C(=O)C(=O)C3C(C)(C)C(=O)C=C[C@]3(C)C12 (stereo partly specified)	-83*
CNC(=O)[C@H]1CC2CN(c3cc(OC)ncn3)CC2N1C(C)C (stereo partly specified)	-1
